These results are taken from PubChem BioAssay (NCI).

Test systems include HCT-15 colon; HT29 colon; SNB-75 CNS; SNB-19 CNS; U251 CNS; PC-3 prostate; SK-MEL-5 melanoma; UACC-62 melanoma; LOX IMVI melanoma; SK-MEL-28 melanoma; SK-MEL-2 melanoma; EKVX NSCLC; SN12C renal; UO-31 renal; TK-10 renal; ACHN renal; CAKI-1 renal; A498 renal; CCRF-CEM leukemia; MOLT-4 leukemia.
What all share (assay): NCI-60 one-dose screen, 48 h (100 = growth as untreated, 0 = no growth, -100 = all killed)
Holding throughout (conditions): 10 µM

About 83,000 compounds went through this panel and 20% of them were active in at least one assay; those are over-represented in the sample as a whole.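 Assay: single dose, 48 h. Readout: percent growth (0 = no net growth; negative = cell death). Active: <10.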 Unmarked numbers belong to inactive results. Calls of active or inactive are those of the source.

Regarding `CC1(c2ccccc2)NC(=O)N(CC(=O)Nc2ccc(C(=O)/C=C/c3ccc(Br)cc3)cc2)C1=O` (stereo not given), the growth in the assay on HCT-15 colon was 19%; in the assay on HT29 colon, 3.41% (active); in the assay with SNB-75 CNS, 41.6%; in the assay with SNB-19 CNS, 56.7%; in the assay on U251 CNS, 15.1%; in the assay with PC-3 prostate, 20.1%. Also, the growth with SK-MEL-5 melanoma is 27.5%; with UACC-62 melanoma, 27.2%; with LOX IMVI melanoma it was -49.1% (active); with SK-MEL-28 melanoma, 48.9%; in the assay on SK-MEL-2 melanoma, 52.3%; in the assay with EKVX NSCLC, 55%. Further, the growth in the assay on SN12C renal was 51.2%; in the assay with UO-31 renal it was 34.3%; with TK-10 renal, 76.7%; in the assay with ACHN renal, 35%; in the assay with CAKI-1 renal, 39.5%; in the assay with A498 renal it was 71.1%. The growth in the assay on CCRF-CEM leukemia is 32%; in the assay on MOLT-4 leukemia, 13.9%.
For the compound `O=C(Nc1ccc(Cl)c(C(F)(F)F)c1)c1cncc(C#Cc2cnc3ccc(N4CCOCC4)nn23)c1`, the growth with HCT-15 colon is 15.8%; in the assay on HT29 colon, 8.82% (active); in the assay on SNB-75 CNS, -1.28% (active); in the assay on SNB-19 CNS it was -10.8% (active); with U251 CNS, 20.2%; in the assay with PC-3 prostate, 23.4%. The growth in the assay with SK-MEL-5 melanoma was 4.01% (active); in the assay on UACC-62 melanoma it was -10.3% (active); in the assay on LOX IMVI melanoma, -48.9% (active); in the assay on SK-MEL-28 melanoma it was 0.817% (active); in the assay on SK-MEL-2 melanoma, -33.8% (active); with EKVX NSCLC, 19.2%. In addition, the growth is 6.18% (active) in the assay on SN12C renal; -33.6% (active) in the assay with UO-31 renal; 23.8% with TK-10 renal; -35% (active) in the assay with ACHN renal; 9.84% (active) in the assay with CAKI-1 renal; -19.3% (active) in the assay on A498 renal. In addition, the growth with CCRF-CEM leukemia was 37.5%; in the assay on MOLT-4 leukemia, 0.617% (active).
On to `COc1cccc(-c2ccnc(/N=C(\N)Nc3ccc(S(=O)(=O)Nc4nc(C)cc(C)n4)cc3)n2)c1`, for which the growth is 104% with HCT-15 colon; 106% with HT29 colon; 77.5% in the assay on SNB-75 CNS; 101% in the assay with SNB-19 CNS; 101% in the assay on U251 CNS; 91.2% in the assay on PC-3 prostate. The growth in the assay with SK-MEL-5 melanoma was 99.6%; in the assay with UACC-62 melanoma, 102%; with LOX IMVI melanoma, 85.8%; with SK-MEL-28 melanoma, 112%; in the assay on SK-MEL-2 melanoma, 100%; in the assay on EKVX NSCLC it was 92.7%. The growth was 100% in the assay with SN12C renal; 64.1% with UO-31 renal; 111% in the assay on TK-10 renal; 97.3% in the assay on ACHN renal; 80.4% in the assay on CAKI-1 renal; 114% in the assay with A498 renal. Also, the growth in the assay with CCRF-CEM leukemia is 98.5%; with MOLT-4 leukemia, 101%.
As to `Cc1ccc2nc(COc3ccc(C(=O)NNC(=S)NC(=O)c4ccccc4)cc3)[nH]c2c1`, the growth in the assay with HCT-15 colon is 14.9%; in the assay with HT29 colon it was 43.6%; with SNB-75 CNS, 41.6%; in the assay with SNB-19 CNS, 52.4%; in the assay with U251 CNS, 43.3%; with PC-3 prostate, 50.2%. The growth is 46.1% with SK-MEL-5 melanoma; 51.9% in the assay with UACC-62 melanoma; 34% in the assay on LOX IMVI melanoma; 55.6% with SK-MEL-28 melanoma; 68.9% with SK-MEL-2 melanoma; 51.6% with EKVX NSCLC. The growth is 58.1% in the assay with SN12C renal; 18.6% with UO-31 renal; 67.8% in the assay with TK-10 renal; 23.6% in the assay on ACHN renal; 26.8% with CAKI-1 renal; 97.3% in the assay on A498 renal. The figures for the growth in the assay with CCRF-CEM leukemia and in the assay with MOLT-4 leukemia were 51.5% and 52.6%, respectively.
Regarding `O=C(CNc1nc(-c2ccccc2)cs1)Nc1ccc(Cl)cc1[N+](=O)[O-]`, the growth was -78.5% (active) in the assay on HCT-15 colon; -14.8% (active) with HT29 colon; -19.2% (active) with SNB-75 CNS; 5.15% (active) with SNB-19 CNS; -52.1% (active) in the assay on U251 CNS; 10.5% with PC-3 prostate. Moreover, the growth is -100% (active) in the assay with SK-MEL-5 melanoma; -70.5% (active) in the assay on UACC-62 melanoma; -97.2% (active) with LOX IMVI melanoma; -69.4% (active) in the assay with SK-MEL-28 melanoma; -50.1% (active) in the assay with SK-MEL-2 melanoma; -8.05% (active) in the assay with EKVX NSCLC. Moreover, the growth in the assay with SN12C renal is -28.7% (active); in the assay on UO-31 renal it was -56.4% (active); in the assay with TK-10 renal it was 0.433% (active); in the assay on ACHN renal it was -60.6% (active); in the assay with CAKI-1 renal it was 2.07% (active); with A498 renal it was 14.8%. The figures for the growth in the assay with CCRF-CEM leukemia and in the assay with MOLT-4 leukemia were 11.1% and 3.2% (active), respectively.
For `Cc1noc2c(Cc3ccccc3)nn(CC(=O)N/N=C/c3ccc(Br)cc3)c(=O)c12`, the growth in the assay on HCT-15 colon is 76.5%; with HT29 colon it was 71.1%; in the assay with SNB-75 CNS, 35.3%; in the assay on SNB-19 CNS it was 75.4%; with U251 CNS, 18.4%; in the assay with PC-3 prostate it was 82.7%. For the same compound, the growth was 85.5% with SK-MEL-5 melanoma; 79.7% with UACC-62 melanoma; 45.9% in the assay on LOX IMVI melanoma; 99.5% in the assay on SK-MEL-28 melanoma; 106% in the assay with SK-MEL-2 melanoma; 65.8% in the assay with EKVX NSCLC. In addition, the growth with SN12C renal was 8.51% (active); in the assay on UO-31 renal, -32.3% (active); with TK-10 renal, 17.8%; in the assay on ACHN renal it was 6.21% (active); in the assay with CAKI-1 renal, 58.4%; with A498 renal it was -62.4% (active). The growth was 96.8% in the assay on CCRF-CEM leukemia and 93.9% with MOLT-4 leukemia.
For `O=C(Nc1nc2ccc([N+](=O)[O-])cc2s1)Nc1ccccc1I`, the growth with HCT-15 colon was 1.19% (active); with HT29 colon, 1.95% (active); in the assay on SNB-75 CNS, -1.46% (active); in the assay with SNB-19 CNS, 10.5%; in the assay on U251 CNS, 2.73% (active); with PC-3 prostate it was 9.44% (active). For the same compound, the growth was -78.5% (active) in the assay with SK-MEL-5 melanoma; 3.63% (active) in the assay with UACC-62 melanoma; 9.2% (active) in the assay with LOX IMVI melanoma; 15.8% in the assay on SK-MEL-28 melanoma; -21.6% (active) with SK-MEL-2 melanoma; -8.48% (active) with EKVX NSCLC. In addition, the growth was 1.18% (active) in the assay on SN12C renal; 0.855% (active) with UO-31 renal; 10.8% with TK-10 renal; -0.408% (active) with ACHN renal; -19.5% (active) in the assay on CAKI-1 renal; -8.67% (active) in the assay on A498 renal. The growth with CCRF-CEM leukemia is 3.88% (active); with MOLT-4 leukemia, 1.39% (active).
Consider `Cc1ccc(-c2nc(Nc3ccccc3C(=O)O)c3ccccc3n2)cc1`, for which the growth was 4.66% (active) with HCT-15 colon; 17.8% in the assay on HT29 colon; 15.7% in the assay with SNB-75 CNS; 8.82% (active) with SNB-19 CNS; 18.4% in the assay on U251 CNS; 15.7% with PC-3 prostate. In addition, the growth in the assay with SK-MEL-5 melanoma was -24.8% (active); with UACC-62 melanoma, 11%; with LOX IMVI melanoma it was 8.57% (active); with SK-MEL-28 melanoma it was 28.8%; in the assay on SK-MEL-2 melanoma, 5.75% (active); in the assay with EKVX NSCLC, 13.1%. For the same compound, the growth is 22.2% in the assay with SN12C renal; 12.6% with UO-31 renal; 58.9% in the assay on TK-10 renal; 7.89% (active) in the assay with ACHN renal; 21.1% in the assay on CAKI-1 renal; 21.6% in the assay on A498 renal. Further, the growth with CCRF-CEM leukemia was 12.8%; in the assay with MOLT-4 leukemia, 10.9%.
